In all, about 310,000 compounds went through this assay and about 14,000 (4.5%) showed an effect of 50% or more. The effect is printed as a negative number. This is one part of a sample in which strong results are shown more often than they occur.
These compounds were tested against human ether-à-go-go-related gene (hERG) potassium channel (human, UniProt Q12809) (assay: primary screen, population patch clamp on CHO cells stably expressing hERG; higher = less effect of the substance).
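Further: peak tail current of the secondary pulse compared with the same well before compound.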

human ether-à-go-go-related gene (hERG) potassium channel, sequence (Q12809 whole entry, looked up): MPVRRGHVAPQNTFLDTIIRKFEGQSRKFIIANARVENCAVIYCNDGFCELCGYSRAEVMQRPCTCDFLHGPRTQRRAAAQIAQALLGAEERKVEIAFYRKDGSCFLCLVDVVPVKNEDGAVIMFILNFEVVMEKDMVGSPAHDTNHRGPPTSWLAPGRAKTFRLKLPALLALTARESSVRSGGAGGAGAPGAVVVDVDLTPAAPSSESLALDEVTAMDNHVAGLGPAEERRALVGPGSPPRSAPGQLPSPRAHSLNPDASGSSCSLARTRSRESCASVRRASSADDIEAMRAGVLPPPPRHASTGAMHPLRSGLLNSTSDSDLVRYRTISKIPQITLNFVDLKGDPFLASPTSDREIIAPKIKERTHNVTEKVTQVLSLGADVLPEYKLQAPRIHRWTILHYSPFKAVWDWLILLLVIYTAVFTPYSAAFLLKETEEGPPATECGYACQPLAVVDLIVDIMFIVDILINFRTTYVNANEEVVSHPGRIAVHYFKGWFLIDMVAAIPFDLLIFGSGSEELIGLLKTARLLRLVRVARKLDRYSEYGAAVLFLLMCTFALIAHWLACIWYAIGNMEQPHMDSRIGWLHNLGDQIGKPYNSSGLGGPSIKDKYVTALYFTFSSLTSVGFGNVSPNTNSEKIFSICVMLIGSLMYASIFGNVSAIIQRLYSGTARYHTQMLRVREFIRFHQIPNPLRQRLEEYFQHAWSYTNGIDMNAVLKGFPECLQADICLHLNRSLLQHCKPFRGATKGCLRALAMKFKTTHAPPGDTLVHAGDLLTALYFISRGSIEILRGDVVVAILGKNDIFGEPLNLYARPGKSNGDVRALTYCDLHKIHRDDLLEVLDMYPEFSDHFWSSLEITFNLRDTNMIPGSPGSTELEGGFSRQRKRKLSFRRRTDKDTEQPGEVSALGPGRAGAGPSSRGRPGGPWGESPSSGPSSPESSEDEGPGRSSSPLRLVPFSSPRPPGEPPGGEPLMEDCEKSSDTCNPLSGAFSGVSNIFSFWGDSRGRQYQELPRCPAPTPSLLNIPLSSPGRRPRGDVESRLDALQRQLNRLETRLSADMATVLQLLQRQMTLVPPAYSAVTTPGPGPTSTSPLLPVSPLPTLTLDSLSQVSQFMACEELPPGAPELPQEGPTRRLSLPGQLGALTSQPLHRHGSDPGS

SMILES	hERG current change (%, negative = inhibition) at 10uM
COc1cc2cc(C)c(SCC(=O)N3CCN(C(=O)c4ccco4)CC3)nc2cc1OC	-66%
CC(C)N1C(=S)SC2CS(=O)(=O)C=C21 (stereo not drawn)	-5.07%
CCCNC(=O)c1ccc(CNc2c(N3CCC(C(=O)OCC)CC3)c(=O)c2=O)cc1	3.8%
CCOC(=O)CSc1nnc(CCc2nc3ccccc3[nH]2)n1C	-0.184%
Cc1cc(C)c(-c2cc(C)nc3ncnn23)c(C)c1	7.75%
Cc1ccc(S(=O)(=O)NCCC(=O)N2CCN(C/C=C/c3ccccc3)CC2)cc1	-49.5%
CNC(C)Cc1ccccc1Sc1ccc(O)cc1.Cl (stereo not drawn)	-66.7%
CCc1ccccc1N(C(=O)Cn1nnc2ccccc21)C(C(=O)NCCOC)c1ccco1 (stereo not drawn)	-7.99%
CCOC(=O)C1CCN(CCC(=O)Nc2cccc(Cl)c2C)CC1	-5.48%
COc1ccc(OC)c2c1C(=O)C(Cl)=C(Cl)C2=O	13.4%
O=C(NCC1CCCO1)c1cccc(Oc2ccc([N+](=O)[O-])cc2Cl)c1 (stereo not drawn)	-72.6%
CCCC(=O)c1cc(F)c(N2CCN(S(=O)(=O)c3ccccc3)CC2)cc1C	13.2%
CCOc1ccc(NC(=O)NCc2ccco2)cc1	16.4%
O=C(NCCc1nc2ccccc2[nH]1)/C(=C/c1ccco1)NC(=O)c1ccco1	-17.3%
CC1CCN(CCCNC(=O)C2CCCN(c3ncnc4c3nc3n4CCCCC3)C2)CC1 (stereo not drawn)	-3.75%
COc1cccc(CN(C)C(=O)CNC(=O)c2ccc3c(c2)OCO3)c1OC	15.3%
O=C(NC1CCCCC1)c1cc(-c2cccc(Cl)c2)on1	11.7%
CCC(OC(=O)c1nsc(Cl)c1Cl)C(=O)NCCc1ccccc1 (stereo not drawn)	16%
CC(CC(=O)OCC(=O)NCc1ccc(Cl)cc1)c1ccccc1 (stereo not drawn)	-7.65%

SMILES	hERG current change (%, negative = inhibition) at 10uM
Cc1cc(OCC(O)CN2CCc3ccccc3C2)ccc1Cl.Cl (stereo not drawn)	-53.4%
CCOC(=O)c1cnc2c(cnn2C)c1NCCC#N	-7.43%
CC(=O)Nc1cccc(-c2cnc3ccccc3n2)c1	-9.95%
CCN(CC(=O)Nc1ccc(NC(C)=O)cc1)C(=O)c1ccc(NC2CC2)c([N+](=O)[O-])c1	-46.1%
CCOC(=O)N1CCN(c2c(N3CC=C(c4ccccc4)CC3)c(=O)c2=O)CC1	-51.9%
Cc1ccc(NS(=O)(=O)c2ccc(CCC(=O)NCCCOC(C)C)cc2)cc1	4.27%
COc1ccc(Cn2c(=N)c(C(=O)NCC3CCCO3)cc3c(=O)n4ccccc4nc32)cc1 (stereo not drawn)	-82.2%
COc1cc2c(cc1OC)[C@@]13CCN4CC5=CCO[C@H]6CC(=O)N2[C@H]1[C@H]6[C@H]5C[C@H]43	-8.03%
O=C(N1CCOCCOc2ccccc2OCCOCC1)C(F)(F)F	6.2%
CCOc1ccc(CCNC(=O)C2CCN(c3nnc(-n4cccc4)s3)CC2)cc1OCC	-35.7%
CC1CCN(C2=NN3C(=N)/C(=C\c4ccc(OC(=O)c5ccco5)cc4)C(=O)N=C3S2)CC1	12.6%
CCN(CC)c1ccc(C(=O)OCC(=O)Nc2ccc3[nH]c(=O)[nH]c3c2)cc1	5.58%
COc1ccc(NC(=O)CN(C)C(=O)c2cn(-c3ccccc3)nc2-c2ccc(OC)cc2)cc1	-7.66%
CCCN(Cc1nnc(-c2ccccc2Cl)o1)C(=O)c1cc(S(=O)(=O)N2CCOCC2)ccc1F	-47.7%
CC(C)Cn1c(N)c(C(=O)COC(=O)CC23CC4CC(CC(C4)C2)C3)c(=O)n(C)c1=O	-16.2%
CN(CCOc1ccccc1)C(=O)c1cc([N+](=O)[O-])ccc1N1CCOCC1	-27.3%
CCCCCNC(=O)c1cccc(S(=O)(=O)N2CC3(C)CC2CC(C)(C)C3)c1 (stereo not drawn)	-1.24%
CCOC(=O)N1CCN(C(=O)c2ccc3c(c2)NC(=O)/C(=C/c2ccccc2)S3)CC1	-17.8%
CCOC(=O)n1n[n+]([O-])c2ccccc21	35.5%

SMILES	hERG current change (%, negative = inhibition) at 10uM
Cc1ccc(OCCOC(=O)c2cc(S(=O)(=O)N3CCCCC3)ccc2N2CCOCC2)cc1	-9.24%
Cc1ccc2nsnc2c1NC(=O)c1ccc([N+](=O)[O-])o1	13.1%
CC(C)Cn1c(NCCN(C)C)nc2c1c(=O)[nH]c(=O)n2C	10.1%
COc1cc(COCC(O)CN2CCN(CCN3C(=O)c4cccc5cccc(c45)C3=O)CC2)cc(OC)c1OC.Cl (stereo not drawn)	-62%
Cc1cccc(NC(=S)NC2CC3CCCC(C2)N3Cc2cccs2)c1C (stereo not drawn)	-37.9%
Cc1c(C(=O)Nc2ccccc2C(=O)N2CCCC2)cccc1[N+](=O)[O-]	9.76%
CC(/C=N/NC(=O)c1c(Br)cnn1C)=C\c1ccccc1	-13%
CC1=CC=CC2=NC(=O)CC(C)(C(=O)N(CC(=O)NC3CCCC3)c3ccc(F)cc3)N12 (stereo not drawn)	11.1%
O=C(NNC(=O)c1ccc(-n2cncn2)c([N+](=O)[O-])c1)c1cccc(Cl)c1	-26.3%
Cc1sc2ncnc(OCC(=O)N3CCN(C(=O)c4ccco4)CC3)c2c1C	-30.8%
CCCCn1nc(NC(=O)COC)c2cc3cc(OC)ccc3nc21	-53.2%
CCC(C)n1c(=N)c(C#N)cc2c(=O)n3cccc(C)c3nc21 (stereo not drawn)	-66.9%
O=C(Nc1cccc(Cl)c1)OC1CN2CCC1CC2 (stereo not drawn)	29.5%
Clc1ccc(CN2CCCCCCC2)cc1	-33.1%
O=C(Cn1cnc2c(nnn2Cc2ccccc2)c1=O)c1ccccc1	-8%
CC(NC(=O)CSc1nnc(-c2cc3cc(Cl)ccc3o2)n1C)c1ccccc1 (stereo not drawn)	-12%
O=C(C1=C[C@@H](c2ccc(Br)cc2)C[C@@H](OCc2ccc(CO)cc2)O1)N1CCN(Cc2ccc3c(c2)OCO3)CC1	-9.55%
C=C(C)CN1CC[C@]23c4c5ccc(O)c4O[C@H]2c2[nH]c4ccccc4c2C[C@@]3(O)C1C5.Cl.O	4.9%
O=C(Nc1ccc(Cl)cc1)c1ccc(-n2cccn2)c([N+](=O)[O-])c1	4.78%

Reference: paper PMC4336329 (PLoS ONE, 2015)
